PrP 5UTR inh: suppresses PrP 5' UTR mRNA reporter expression; cell-based PrP 5' UTR mRNA reporter, plate reader; inhibition, % (no concentration beside the values); actives 0.35% (n = 340,000); in the data active = inhibition above about 52%; note: 0 = median of the neutral control wells
PrPC surface inh: inhibitors of human cell surface prion protein PrPC; inhibition, % at 13.8 µM; TR-FRET read-out; actives 0.43% (n = 370,000); in the data active = inhibition above about 24%; note: 0% = median of the test wells and 100% = reference compound wells
SSB-PriA inh: blocks PriA binding to SSB C-terminal tail. actives 0.6% (n = 430,000). inhibition, % at 33 µM. AlphaScreen SSBct-PriA binding, biotinylated peptide. AID 1272365; in the data active = inhibition mostly above about 37%, no sharp cut-off; inactive = mostly below about 20%;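 note: plate controls were negative control peptide for no effect and reference peptide for full effect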
PfHsp40 rescue: compounds rescuing yeast from Plasmodium falciparum HSP40 toxicity; S. cerevisiae expressing PfHsp40, growth rescue, ATP luminescence; growth rescue, % at 12.5 µM; actives 0.68% (n = 340,000); AID 504582; in the data active = growth rescue above about 28%, passing the limit was not always enough; inconclusive = no clear call, values can overlap the other calls;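 note: yeast W303a lacking pdr1 and pdr3 grown in galactose medium; growth measured after three days at 30 °C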
BH1578 lux ind: quorum light induction in luxS cqsA deficient V. cholerae | actives 0.16% (n = 350,000) | activation, % at 18.7 µM | V. cholerae BH1578 lux reporter, luminescence, 6 h | AID 588436; in the data active = activation mostly above about 9.7%, no sharp cut-off; inconclusive = no clear call, values can overlap the other calls; inactive = mostly below about 3.7%
3CLpro inhibitor: SARS-CoV 3CLpro protease inhibition; P0C6X7; recombinant SARS-CoV 3CLpro, quenched FRET peptide cleavage; inhibition, % at 6 µM; actives 0.14% (n = 290,000); AID 1706; in the data active = inhibition above about 12%
* marks the source's active call; other numbers are inactive results; ! = a repeat was not active. A selection: hits, their analogues and other compounds. The true share with any hit is near 1.6%.

Results for CC1(c2ccccc2)NC(=O)N(CC(=O)Nc2nc(-c3ccccn3)cs2)C1=O (configuration not stated) ?
PrP 5UTR inh: -5; PrPC surface inh: 4; SSB-PriA inh: 75*; PfHsp40 rescue: 0; BH1578 lux ind: inactive

What do the screens show for `COc1ccc(C(=O)CN2CCN(CCN3C(=O)c4cccc5cccc(c45)C3=O)CC2)cc1`?
PrP 5UTR inh: -8; PrPC surface inh: -26; SSB-PriA inh: 62*!; PfHsp40 rescue: 0; BH1578 lux ind: -1

How did Cc1onc(-c2ccccc2Cl)c1C(=O)Nc1nnc(-c2ccco2)o1 do in these assays?
SSB-PriA inh: 21

How did O=C(Cn1cnc(-c2ccc(F)cc2)cc1=O)c1ccc(Cl)cc1 do in these assays?
SSB-PriA inh: -13

How did CCNc1nc(NC(C)(C)C)nc(N2CCCC2)n1 do in these assays?
PrP 5UTR inh: -11; PrPC surface inh: 15; SSB-PriA inh: -11; PfHsp40 rescue: -1; BH1578 lux ind: -10; 3CLpro inhibitor: 0

What do the screens show for `Cc1cccn2cc(-c3cccc(N)c3)nc12`?
SSB-PriA inh: 52*

What do the screens show for `O=C(CN1C(=O)c2ccccc2C1=O)N1CCN(c2ncnc3c2nnn3-c2ccccc2)CC1`?
SSB-PriA inh: 8

What do the screens show for `COc1ccc(Nc2nc(Nc3ccc4c(c3)OCO4)nc(N3CCOCC3)n2)cc1`?
SSB-PriA inh: 38*

How did CCc1ccc(S(=O)(=O)Nc2cc(-c3cn4nc(OC)ccc4n3)ccc2OC)s1 do in these assays?
SSB-PriA inh: -10

What do the screens show for `Cc1cccc(OCCOC(=O)C2CCN(S(=O)(=O)c3cccs3)CC2)c1`?
PrP 5UTR inh: -6; PrPC surface inh: -5; SSB-PriA inh: -16; PfHsp40 rescue: 102*; BH1578 lux ind: -1; 3CLpro inhibitor: -3

How did CC(C)N1CCN(c2ccc(OCC3COC(Cn4cncn4)(c4ccc(Cl)cc4Cl)O3)cc2)CC1 (configuration not stated) do in these assays?
PrP 5UTR inh: -5; PrPC surface inh: -19; SSB-PriA inh: 6; PfHsp40 rescue: 226*; BH1578 lux ind: -1

How did O=C(O)c1ccccc1NS(=O)(=O)c1ccc(NN=Cc2ccc(O)c(O)c2)c([N+](=O)[O-])c1 do in these assays?
SSB-PriA inh: 44*

How did COC(C)(CNC(=O)C1COc2ccccc2O1)c1ccccc1F (configuration not stated) do in these assays?
SSB-PriA inh: 0

Results for CO[C@H](C#N)c1ccc(C)s1 ?
SSB-PriA inh: -11

How did CCCN1CCCc2ccccc21 do in these assays?
PrP 5UTR inh: -36; PrPC surface inh: -1; SSB-PriA inh: 39*; PfHsp40 rescue: 0; BH1578 lux ind: 2; 3CLpro inhibitor: -4

How did Cn1c(SCC(=O)N2c3ccccc3Sc3ccc(Cl)cc32)nnc1-c1ccco1 do in these assays?
PrP 5UTR inh: 2; PrPC surface inh: 0; SSB-PriA inh: 19; PfHsp40 rescue: 36*; BH1578 lux ind: inactive; 3CLpro inhibitor: -5

What do the screens show for `O=C(Cn1cnc2ccccc2c1=O)NCCCn1ccc2cccnc21`?
SSB-PriA inh: -19

How did N#Cc1nccnc1O[C@H]1CCCN(C(=O)CCn2cnc3ccccc3c2=O)C1 do in these assays?
SSB-PriA inh: -12

What do the screens show for `CCOC(=O)c1c(NC(=O)CCc2ccc(-c3ccccc3)o2)sc(C)c1C`?
SSB-PriA inh: -12

What do the screens show for `O=C(c1ccncc1)N1CCCC[C@H](c2ccc(F)cc2)C1`?
SSB-PriA inh: -7

How did CC(=O)Nc1ccc(NC(=O)COC(=O)c2ccc([N+](=O)[O-])o2)cc1 do in these assays?
PrP 5UTR inh: -7; PrPC surface inh: -29; SSB-PriA inh: 6; PfHsp40 rescue: 0; BH1578 lux ind: inactive

What do the screens show for `Nc1nn(S(=O)(=O)c2cccc3nsnc23)cc1-c1ccc(Br)cc1`?
PrP 5UTR inh: -18; PrPC surface inh: -11; SSB-PriA inh: 42*; PfHsp40 rescue: 0; BH1578 lux ind: 1; 3CLpro inhibitor: 6

What do the screens show for `Cc1cc(NC(=O)C23CC4CC(CC(C4)C2)C3)n(-c2nc3c(cnn3-c3ccc(C)c(C)c3)c(=O)[nH]2)n1`?
SSB-PriA inh: -6

Results for O=C(NCCS(=O)(=O)N1CCN(Cc2ccccc2)CC1)C1CC1 ?
SSB-PriA inh: -5

Results for Cn1c(-c2ccccn2)nn(CC(=O)NCc2ccc3c(c2)OCO3)c1=O ?
SSB-PriA inh: -5

How did Fc1ccccc1-c1nc(-c2ccccc2)no1 do in these assays?
PrP 5UTR inh: -58; PrPC surface inh: 4; SSB-PriA inh: -73; PfHsp40 rescue: -2; BH1578 lux ind: inactive; 3CLpro inhibitor: 0

How did Cc1ccc2[nH]c(C)c(C=NNc3nc4ccccc4s3)c2c1 do in these assays?
SSB-PriA inh: 52*

How did Cc1ccc(NCCN(C)C)c2c(=O)c3cc(O)ccc3sc12 do in these assays?
PrP 5UTR inh: -10; PrPC surface inh: -19; SSB-PriA inh: 62*; PfHsp40 rescue: 0; BH1578 lux ind: inactive

Results for COCCCNC(=O)C(=O)Nc1ccccc1C#N ?
SSB-PriA inh: -18

How did CN1C(=O)C(=Cc2c(OCc3cnc(Cl)s3)ccc3ccccc23)C(=O)N(C)C1=O do in these assays?
PrP 5UTR inh: -28; PrPC surface inh: -4; SSB-PriA inh: 6; PfHsp40 rescue: 125*; BH1578 lux ind: -1; 3CLpro inhibitor: 4

What do the screens show for `Cc1cc2ccccc2n1CCNC(=O)c1ccccc1`?
PrP 5UTR inh: -13; PrPC surface inh: 15; SSB-PriA inh: 15; PfHsp40 rescue: 1; BH1578 lux ind: inactive; 3CLpro inhibitor: 1

What do the screens show for `O=C(Nc1ccc(F)c(Cl)c1)Nc1c[nH]c2ccccc12`?
SSB-PriA inh: 54*

How did O=C(NCCc1c[nH]c2ccccc12)Nc1ccccc1 do in these assays?
PrP 5UTR inh: -5; PrPC surface inh: 5; SSB-PriA inh: 5; PfHsp40 rescue: 0; BH1578 lux ind: inactive; 3CLpro inhibitor: 5

Results for O=C(O)/C=C/C(=O)c1ccc2c(c1)CCc1ccccc1-2 ?
PrP 5UTR inh: -19; PrPC surface inh: 4; SSB-PriA inh: 1; PfHsp40 rescue: 430*; BH1578 lux ind: inactive

Results for COCCN1CCCc2ccc(NS(=O)(=O)c3cc(Cl)ccc3C)cc21 ?
SSB-PriA inh: 57*

Results for Cc1ccc(/C=C/C(=O)N2CCC3(O)CCCCC3C2)cc1 (configuration not stated) ?
SSB-PriA inh: 4

How did Cc1cccc2sc(NNC(=O)c3ccc(S(=O)(=O)N4CC(C)CC(C)C4)cc3)nc12 (configuration not stated) do in these assays?
PrP 5UTR inh: 30; PrPC surface inh: 5; SSB-PriA inh: 1; PfHsp40 rescue: 285*; BH1578 lux ind: 0; 3CLpro inhibitor: 0

Results for CC(C)Oc1ccc(C(=O)N2CCCC(Cc3nc(C4CC4)no3)C2)cn1 (configuration not stated) ?
SSB-PriA inh: -5

Results for Cc1cc(C)c2c(N=NN3CCCCC3)[nH]nc2n1 ?
PrP 5UTR inh: -8; PrPC surface inh: 4; SSB-PriA inh: -11; PfHsp40 rescue: 86*; BH1578 lux ind: 0; 3CLpro inhibitor: 4

What do the screens show for `COc1ccc(OC)c(Nc2nc(CC(=O)NCc3cccs3)cs2)c1`?
SSB-PriA inh: 11

Results for Cc1ccc(-c2cc(=O)c3cc(F)ccc3[nH]2)cc1 ?
PrP 5UTR inh: -41; PrPC surface inh: 4; SSB-PriA inh: 13; PfHsp40 rescue: -1; BH1578 lux ind: inactive; 3CLpro inhibitor: -3

What do the screens show for `Cc1ccc(Cc2c(-c3ccccc3)nc3c(C)cc(Br)cn23)cc1`?
PrPC surface inh: -6

How did COc1ccccc1NS(=O)(=O)c1cccc(NC(=O)Nc2ccccc2)c1 do in these assays?
PrP 5UTR inh: -14; PrPC surface inh: 20; SSB-PriA inh: 13; PfHsp40 rescue: 0; BH1578 lux ind: 2; 3CLpro inhibitor: 9

Results for COc1ccc(OC)c(-c2c3cc(O)c(=O)cc-3oc3cc(O)c(O)cc23)c1 ?
PrP 5UTR inh: -15; SSB-PriA inh: 52; PfHsp40 rescue: 287*; BH1578 lux ind: 0; 3CLpro inhibitor: -2

What do the screens show for `CC1(C)COc2ccc(NS(=O)(=O)c3ccc(F)cc3)cc2NC1=O`?
SSB-PriA inh: -12

From PubChem
